Laboratory results taken from PubChem BioAssay AID1159580 (chemical genetic matrix, 2015).
Values joined by “and” are separate entries in the source; they are usually repeats but may differ in a detail not shown here. Equal values may be shown once. The whole screen tested about 5,500 compounds, of which about 2,000 (36%) were called active. Inconclusive results (about 18%) are left out. No stated cut-off is given here; in the data, active means normalized growth mostly below about 0.91 (no sharp cut-off); inconclusive means no clear call, values can overlap the other calls; inactive means mostly above about 0.92. This is one part of the list.

Assay: chemical genetic growth profiling, strain panel (AID 1159580);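 further: tested at 20 µM; growth read once vehicle control cultures reached saturation at 30 °C; 1 = growth at the plate median or of vehicle wells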
Conditions: S. cerevisiae deletion strains, growth OD

Measured: normalized growth

CC(C)(C)CC(C)(C)c1ccc(OCCOCC[N+](C)(C)Cc2ccccc2)cc1
active: locus YAL021C, strain ccr4, stronger effect = lower value 0.0688 | locus YAL026C, strain drs2, stronger effect = lower value 0.0657 | locus YAL030W, strain snc1, stronger effect = lower value 0.0593 | locus YBL061C, strain skt5, stronger effect = lower value 0.0642 | locus YBR009C, strain hhf1, stronger effect = lower value 0.0641 | locus YBR021W, strain FUR4, stronger effect = lower value 0.749 | locus YBR023C, strain chs3, stronger effect = lower value 0.0641 | locus YBR171W, strain sec66, stronger effect = lower value 0.0804 | locus YBR231C, strain swc5, stronger effect = lower value 0.0684 | locus YBR279W, strain paf1, stronger effect = lower value 0.0627 | locus YCL011C, strain gbp2, stronger effect = lower value 0.0631 | locus YCL016C, strain dcc1, stronger effect = lower value 0.0699 | locus YCL069W, strain vba3, stronger effect = lower value 0.0614 | locus YCR088W, strain abp1, stronger effect = lower value 0.0617 | locus YDL005C, strain med2, stronger effect = lower value 0.0736 | locus YDL040C, strain nat1, stronger effect = lower value 0.0719 | locus YDR001C, strain nth1, stronger effect = lower value 0.0593 | locus YDR069C, strain doa4, stronger effect = lower value 0.0664 | locus YDR137W, strain rgp1, stronger effect = lower value 0.0931 | locus YDR159W, strain sac3, stronger effect = lower value 0.1 | locus YDR195W, strain ref2 0.158 | locus YDR297W, strain sur2, stronger effect = lower value 0.0635 | locus YDR334W, strain swr1, stronger effect = lower value 0.0662 | locus YDR335W, strain msn5, stronger effect = lower value 0.0594 | locus YDR392W, strain spt3, stronger effect = lower value 0.0804 | locus YEL003W, strain gim4, stronger effect = lower value 0.0568 | locus YEL037C, strain rad23, stronger effect = lower value 0.0591 | locus YEL061C, strain CIN8 (second series), stronger effect = lower value 0.0651 | locus YER015W, strain faa2, stronger effect = lower value 0.0671 | locus YER016W, strain bim1, stronger effect = lower value 0.0697 | locus YER111C, strain swi4, stronger effect = lower value 0.0727 | locus YER155C, strain BEM2 (second series), stronger effect = lower value 0.0937 | locus YFR010W, strain ubp6, stronger effect = lower value 0.0726 | locus YGL167C, strain pmr1, stronger effect = lower value 0.837 | locus YGL173C, strain kem1, stronger effect = lower value 0.0679 | locus YGL227W, strain vid30, stronger effect = lower value 0.0676 | locus YGL240W, strain doc1, stronger effect = lower value 0.0832 | locus YGL253W, strain hxk2, stronger effect = lower value 0.058 | locus YHR013C, strain ard1, stronger effect = lower value 0.119 | locus YHR027C, strain rpn1, stronger effect = lower value 0.0623 | locus YHR079C, strain IRE1, stronger effect = lower value 0.167 | locus YHR142W, strain chs7, stronger effect = lower value 0.0755 | locus YJL092W, strain hpr5, stronger effect = lower value 0.0645 | locus YJL095W, strain BCK1 (second series), stronger effect = lower value 0.0585 | locus YJL115W, strain asf1, stronger effect = lower value 0.0787 | locus YJL129C, strain trk1, stronger effect = lower value 0.079 | locus YJL154C, strain vps35, stronger effect = lower value 0.0655 | locus YJL164C, strain tpk1, stronger effect = lower value 0.0649 | locus YJL166W, strain qcr8, stronger effect = lower value 0.0654 | locus YJL187C, strain SWE1, stronger effect = lower value 0.0616 | locus YJR066W, strain TOR1, stronger effect = lower value 0.791 | locus YKL160W, strain elf1, stronger effect = lower value 0.0818 | locus YKR001C, strain vps1, stronger effect = lower value 0.686 | locus YKR026C, strain gcn3, stronger effect = lower value 0.0715 | locus YKR091W, strain srl3, stronger effect = lower value 0.0677 | locus YLL001W, strain dnm1, stronger effect = lower value 0.064 | locus YLL026W, stronger effect = lower value 0.059 | locus YLL041C, strain sdh2, stronger effect = lower value 0.0644 | locus YLR027C, strain aat2, stronger effect = lower value 0.0617 | locus YLR113W, strain HOG1, stronger effect = lower value 0.166 | locus YLR221C, strain rsa3, stronger effect = lower value 0.0654 | locus YLR258W, strain gsy2, stronger effect = lower value 0.0637 | locus YLR262C, strain YPT6 (second series), stronger effect = lower value 0.0738 | locus YLR320W, strain mms22, stronger effect = lower value 0.08 | locus YLR342W, strain FKS1, stronger effect = lower value 0.0831 | locus YLR357W, strain rsc2, stronger effect = lower value 0.132 | locus YLR370C, strain arc18, stronger effect = lower value 0.0619 | locus YLR384C, strain iki3, stronger effect = lower value 0.0611 | locus YML120C, strain ndi1, stronger effect = lower value 0.0599 | locus YMR058W, strain fet3, stronger effect = lower value 0.0666 | locus YMR125W, strain sto1, stronger effect = lower value 0.0985 | locus YMR129W, stronger effect = lower value 0.0605 | locus YMR205C, strain PFK2, stronger effect = lower value 0.112 | locus YMR231W, strain pep5, stronger effect = lower value 0.0717 | locus YNL071W, strain lat1, stronger effect = lower value 0.0629 | locus YNL183C, strain NPR1, stronger effect = lower value 0.73 | locus YNL209W, strain ssb2, stronger effect = lower value 0.0644 | locus YNL248C, strain rpa49, stronger effect = lower value 0.0829 | locus YNL322C, strain KRE1 (second series), stronger effect = lower value 0.0768 | locus YNR049C, strain mso1, stronger effect = lower value 0.0601 | locus YOR001W, strain rrp6, stronger effect = lower value 0.0755 | locus YOR070C, strain gyp1, stronger effect = lower value 0.0589 | locus YOR080W, strain dia2, stronger effect = lower value 0.0709 | locus YOR083W, strain WHI5, stronger effect = lower value 0.0783 | locus YOR106W, strain vam3, stronger effect = lower value 0.0737 | locus YOR231W, strain MKK1, stronger effect = lower value 0.451 | locus YOR265W, strain rbl2, stronger effect = lower value 0.0618 | locus YOR270C, strain vph1, stronger effect = lower value 0.103 | locus YOR290C, strain snf2, stronger effect = lower value 0.0712 | locus YPL051W, strain arl3, stronger effect = lower value 0.0738 | locus YPL078C, strain atp4, stronger effect = lower value 0.0749 | locus YPL106C, strain sse1, stronger effect = lower value 0.108 | locus YPL240C, strain hsp82, stronger effect = lower value 0.0673 | locus YPL256C, strain CLN2, stronger effect = lower value 0.347
0.912 (inactive) and 0.258 (active): locus YJL095W, strain BCK1, stronger effect = lower value
0.995 (inactive) and 0.14 (active): locus YHR030C, strain SLT2, stronger effect = lower value
inactive: locus YAL013W, strain DEP1, stronger effect = lower value 0.983 | locus YBR229C, strain ROT2, stronger effect = lower value 1.02 | locus YCL029C, strain bik1, stronger effect = lower value 0.986 | locus YDL035C, strain GPR1, stronger effect = lower value 1.01 | locus YDL074C, strain BRE1, stronger effect = lower value 0.954 | locus YDL101C, strain DUN1, stronger effect = lower value 0.988 | locus YDL134C, strain PPH21, stronger effect = lower value 0.995 | locus YDL185W, strain tfp1, stronger effect = lower value 1 | locus YDL192W, strain arf1, stronger effect = lower value 0.976 | locus YDR101C, strain arx1, stronger effect = lower value 0.991 | locus YDR150W, strain NUM1, stronger effect = lower value 1 | locus YDR162C, strain NBP2, stronger effect = lower value 0.911 | locus YDR318W, strain mcm21, stronger effect = lower value 0.997 | locus YDR388W, stronger effect = lower value 1 | locus YDR502C, strain sam2, stronger effect = lower value 0.988 | locus YEL061C, strain CIN8, stronger effect = lower value 0.999 | locus YER110C, stronger effect = lower value 0.992 | locus YER155C, strain BEM2, stronger effect = lower value 1.03 | locus YER167W, strain BCK2, stronger effect = lower value 1.02 | locus YGL078C, strain dbp3, stronger effect = lower value 0.988 | locus YGL086W, strain mad1, stronger effect = lower value 0.984 | locus YGL248W, strain PDE1, stronger effect = lower value 0.99 | locus YGR078C, strain PAC10, stronger effect = lower value 0.917 | locus YGR135W, strain pre9, stronger effect = lower value 0.994 | locus YGR252W, strain gcn5, stronger effect = lower value 0.98 | locus YHR079C, strain IRE1 (second series), stronger effect = lower value 0.991 | locus YHR094C, strain hxt1, stronger effect = lower value 0.985 | locus YHR129C, strain ARP1, stronger effect = lower value 0.994 | locus YHR200W, strain rpn10, stronger effect = lower value 0.993 | locus YIL066C, strain RNR3, stronger effect = lower value 0.994 | locus YIL073C, strain SPO22, stronger effect = lower value 0.865 | locus YIL125W, strain kgd1, stronger effect = lower value 0.991 | locus YIR030C, strain dcg1, stronger effect = lower value 0.985 | locus YJL134W, strain LCB3, stronger effect = lower value 1 | locus YJL168C, strain set2, stronger effect = lower value 0.999 | locus YJL187C, strain SWE1 (second series), stronger effect = lower value 0.989 | locus YJR043C, strain POL32, stronger effect = lower value 1.03 | locus YKL009W, strain mrt4, stronger effect = lower value 0.965 | locus YKL068W, stronger effect = lower value 1.01 | locus YKL085W, strain MDH1 (second series), stronger effect = lower value 1 | locus YKL085W, strain MDH1, stronger effect = lower value 1 | locus YLR039C, strain RIC1, stronger effect = lower value 0.781 | locus YLR058C, strain SHM2, stronger effect = lower value 0.996 | locus YLR102C, strain apc9, stronger effect = lower value 0.992 | locus YLR262C, strain YPT6, stronger effect = lower value 0.832 | locus YLR268W, strain sec22, stronger effect = lower value 0.974 | locus YLR330W, strain CHS5, stronger effect = lower value 0.993 | locus YLR342W, strain FKS1 (second series), stronger effect = lower value 0.998 | locus YLR371W, strain rom2, stronger effect = lower value 0.992 | locus YLR418C, strain cdc73, stronger effect = lower value 0.871 | locus YML016C, strain PPZ1, stronger effect = lower value 1.01 | locus YML032C, strain rad52, stronger effect = lower value 0.99 | locus YML124C, strain tub3, stronger effect = lower value 0.989 | locus YMR078C, strain ctf18, stronger effect = lower value 0.986 | locus YMR223W, strain ubp8, stronger effect = lower value 0.989 | locus YMR263W, strain SAP30, stronger effect = lower value 0.991 | locus YMR307W, strain GAS1, stronger effect = lower value 1.06 | locus YNL067W, strain RPL9B, stronger effect = lower value 0.977 | locus YNL233W, strain BNI4, stronger effect = lower value 0.984 | locus YNL250W, strain rad50, stronger effect = lower value 0.989 | locus YNL271C, strain bni1, stronger effect = lower value 0.978 | locus YNL298W, strain CLA4, stronger effect = lower value 1.01 | locus YNL307C, strain MCK1, stronger effect = lower value 0.937 | locus YNR052C, strain pop2, stronger effect = lower value 0.99 | locus YOL006C, strain TOP1, stronger effect = lower value 0.864 | locus YOL012C, strain htz1 1.63 | locus YOL147C, strain pex11, stronger effect = lower value 0.985 | locus YOR061W, strain CKA2, stronger effect = lower value 1.01 | locus YOR069W, strain VPS5, stronger effect = lower value 1.01 | locus YOR136W, strain idh2, stronger effect = lower value 0.986 | locus YOR144C, strain elg1, stronger effect = lower value 0.996 | locus YOR184W, strain ser1, stronger effect = lower value 0.954 | locus YOR316C, strain cot1, stronger effect = lower value 0.992 | locus YPL055C, strain LGE1, stronger effect = lower value 0.98 | locus YPL241C, strain CIN2, stronger effect = lower value 1 | locus YPR119W, strain clb2, stronger effect = lower value 0.984 | locus YPR141C, strain kar3, stronger effect = lower value 0.988 | locus YPR163C, strain tif3, stronger effect = lower value 0.981 | locus YPR167C, strain met16, stronger effect = lower value 1.01 | strain wtn01, stronger effect = lower value 0.997
